In PubChem BioAssay (EPA / NIEHS) one finds outcome and AC50 data, which are given here for 40 compounds.

The structures appear in SMILES notation. Activity calls are given as the source filed them. The calls were made as follows: active = hit-call score of the fitted dose curve at least 0.9, where 1 is the maximum; inactive = score below 0.9.

The experiment in a line: ATG_GATA_CIS: Attagene CIS-FACTORIAL HepG2 Assay for human GATA Binding Protein (AID 2282944). Particulars: HepG2 GATA cis-element reporter, Attagene multiplex mRNA; actives raise or lower the signal. Here is the method:
ATG_CIS is a cell-based, multiplexed-readout assay that uses HepG2, a human liver cell line, with measurements taken at 24 hours after chemical dosing in a 24-well plate.ATG_GATA_CIS is one of 52 assay component(s) measured or calculated from the ATG_CIS assay. It is designed to make measurements of mRNA induction, a form of inducible reporter, as detected with fluorescence intensity signals by Reverse transcription polymerase chain reaction (RT-PCR) and Capillary electrophoresis technology.Data from the assay component ATG_GATA_CIS was analyzed into 1 assay endpoint. This assay endpoint, ATG_GATA_CIS, was analyzed with bidirectional fitting relative to DMSO as the negative control and baseline of activity. Using a type of inducible reporter, measures of mRNA for gain or loss-of-signal activity can be used to understand the reporter gene at the transcription factor-level as they relate to the gene GATA1. Furthermore, this assay endpoint can be referred to as a primary readout, because this assay has produced multiple assay endpoints where this one serves a reporter gene function. To generalize the intended target to other relatable targets, this assay endpoint is annotated to the dna binding intended target family, where the subfamily is GATA proteins.
Human liver HepG2 cells are transiently transfected with multiple reporter transcription units (MRTUs) in 6-well plates using FuGene 6 reagent (Roche; 3 ml FuGene/1 mg DNA). The MRTU constructs are regulated by a cis-regulating element (promoter). […] A major difference between the CIS and TRANS system is that in CIS activities of endogenous TFs are measured, whereas the TRANS assay evaluates changes in activities of exogenous, chimeric NR-Gal4 proteins. […] At the end of 24 hour incubation, total RNA was isolated using TriZol reagent (Invitrogen). The isolated RNA is then reverse-transcribed using oligo(dT) primer and Mo-MLV reverse transcriptase (Invitrogen) with DNAse I (Ambion) treatment for 30 min. The one-tenth of the produced cDNA was amplified by PCR using Taq DNA polymerase (Invitrogen) and two reporter sequence-specific primers. The PCR products were fluorescently labeled by primer extension with 6-arboxyfluorescein (6-FAM) 5'-labeled reporter sequence-specific primer (2 min at 95 C, 20 s at 68 C and 10 min at 72 C) and these products were digested with 5U of HpaI (New England Biolabs) for 2h at 37 C. The fragments were purified using Qiaquick PCR columns (Qiagen), analyzed on an ABI 3130xL genetic analyzer (Applied Biosystems) with peak positions identified by using a set of X-rhodamine (ROX)-labeled MapMarker1000 molecular weight standards (BioVentures). The raw capillary electrophoresis data was processed using Attagraph software (Attagene).
`COC(=O)c1sccc1S(N)(=O)=O`: the result was inactive.
On to `CCCCCCCCO[C@@H]1O[C@H](CO)[C@@H](O)[C@H](O)[C@H]1O`, for which the result was inactive.
Turning to `CC(C)CCCC(C)CC=O` (stereo not given), the outcome was inactive.
The same measure, in the same setting: for `C=CC(C)(CCC=C(C)C)OC(=O)CC(C)C` (stereo not given) the value was “inactive”; for `CC(C)=CCC/C(C)=C\C#N`, “inactive”; for `Nc1ccc(N)c(Cl)c1`, “inactive”.
For orientation: AC50 means the concentration giving half of the maximal activity seen. On to `CC(C)C1=CC2=CC[C@@H]3[C@](C)(CCC[C@@]3(C)C(=O)O)[C@H]2CC1`, for which the AC50 is 54.1 µM (active).
Turning to `C=COCCCC`, the compound was classed as inactive.
Take `CC(C)c1ccc2cc(C(C)C)ccc2c1`: the compound was classed as inactive.
The same measure, in the same setting: next, `O=C1C=CC(=O)O1`: “inactive”; `CCc1nccnc1C`: “inactive”.
Same read-out and setting: for `CO[Si](OC)(OC)c1ccccc1` the value was “inactive”; for `O=C(Oc1ccccc1)c1ccc2ccccc2c1O`, “inactive”; for `CC(C)(C)c1ccc(-c2ccc(C(C)(C)C)cc2)cc1`, “inactive”.
Same read-out and setting: for `CCCC(C)CCC(C)=O` (stereo not given) the value was “inactive”; for `CCCOC(=O)CCCCC(=O)OCCC`, “inactive”.
Consider `CC=CCO`, for which the compound was called inactive.
`C=CC(C)(CCC=C(C)C)OC(=O)C(C)C` (stereo not given): the call was inactive.
Still for that read-out and setting: next, `NC(=O)C1CO1` (stereo not given): “inactive”.
On to `CCOC(=O)c1ccccc1C(=C1C=C(Br)C(=O)C(Br)=C1)c1cc(Br)c(O)c(Br)c1`, for which the outcome was inactive.
Same read-out and setting: for `C=C1C2CCC(C2)C1(C)C` (stereo not given) the value was “inactive”; for `O=C1C(N(CO)C(=O)NCO)N(CO)C(=O)N1CO` (stereo not given), “inactive”; for `CNC(=S)NN`, “inactive”.
Turning to `C1CN(SSN2CCOCC2)CCO1`, the call was inactive.
`CC(=O)OCCC1CCCCC1`: the result was inactive.
The same measure, in the same setting: for `[Cl][Bi]([Cl])([c]1ccccc1)([c]1ccccc1)[c]1ccccc1` the value was “inactive”; for `C=CC(=O)OCCOC1C2CCC1C1CC=CC12` (stereo not given), “inactive”.
Take `Oc1ccc(Cl)cc1Cc1cc(Cl)ccc1O`: the compound was classed as inactive.
On the same count and under the same terms, next, `O=C1CC2CC1C1CCCC21` (stereo not given): “inactive”; `C=CCCCCCCCCC(=O)OCCCC`: “inactive”; `O=S(=O)(O)c1ccc2cc(O)c(S(=O)(=O)O)cc2c1`: “inactive”.
On the same count and under the same terms, for `CCCCCCCCCCc1ccccc1` the value was “inactive”; for `O=C(C=Cc1ccccc1)OCc1ccccc1`, “inactive”.
On the same count and under the same terms, next, `O=CN1CCCCC1`: “inactive”.
With `Cc1ccc(N)c([N+](=O)[O-])c1`, the call was inactive.
Same read-out and setting: next, `Cc1ccc(OC(=O)CC(C)C)cc1`: “inactive”; `CC(=O)OC1C2(C)CCC(C2)C1(C)C` (stereo not given): “inactive”.
On the same count and under the same terms, next, `O=S(=O)(Oc1ccc(Cl)cc1Cl)c1ccccc1`: “inactive”; `CC(=O)NS(=O)(=O)c1ccc(N)cc1`: “inactive”; `C=C[Si](C)(C)O[Si](C)(C)C=C`: “inactive”.
